High-throughput results (PubChem BioAssay)
Pf Dd2 growth: blocks in vitro growth of P. falciparum Dd2 | AID 1347417 | hit rate 4.3% among 120,000 | P. falciparum Dd2 growth, SYBR Green, 72 h | Potency, µM (top dose mostly 28.9 µM), for inactives: at the highest dose activity, negative = inhibition, hits mostly inhibitors; active means well fitted inhibition curve with a large enough effect;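 further: plate controls were DMSO vehicle for no effect and reference drug for full effect; nearly all actives have a fitted effect of over 65% in size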
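Infected erythrocytes (Dd2, 0.3% parasitemia, 2.5% hematocrit final) are added to compound in RPMI-1640/Albumax II medium, grown 72 h at 37C in low oxygen, then lysed with saponin/Triton-X containing SYBR Green and read by fluorescence.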
The depositor's hits bear a star; [ ] = another dose, or the depositor's remark. Only a selection was taken, and hits are over-represented in it overall. Potency means the concentration at half of the fitted maximal effect.

For O=C(C1CC1)N1CCc2cc(Br)cc(S(=O)(=O)Nc3ccc(F)c(F)c3)c21 the results were Pf Dd2 growth -0.3%.
For NC(=O)c1ccnc(-c2cc(NCc3ccccn3)nc3[nH]ccc23)c1 the results were Pf Dd2 growth -25.0%.
O=C(C1CC1)N1CCc2nc(-c3ccc(Cl)cc3)nc(-c3ccccc3)c2C1 was read as Pf Dd2 growth inactive.
`O=C(C1CCOCC1)N1CCC2(CC1)CC(N(Cc1ccc(F)cc1)C1CC1)CCO2` (configuration not stated) gave Pf Dd2 growth 0.2%.
`Cc1cc(N2CCC3(CCCN(C)C3=O)C2)c2ccccc2n1` (configuration not stated) gave Pf Dd2 growth 26.6%.
`Cc1ccccc1NC(=O)Cn1c(-c2cccc(Cl)c2)nc(C)c(CCO)c1=O` gave Pf Dd2 growth inactive.
For Cc1ccc(C)c(-c2cc3c(=O)n(CCNC(=O)c4ccc5c(c4)OCO5)ccn3n2)c1 the results were Pf Dd2 growth inactive.
O=C(C1CC1)N1CCCC(CN2CCOCC2)CC1 (configuration not stated) was read as Pf Dd2 growth -11.0%.
Screening Cc1ccc(NC(=O)CSc2nc3ccc(NC(=O)c4ccco4)cc3s2)c(C)c1 returned Pf Dd2 growth -8.5%.
Screening CS(=O)(=O)Cc1ccc(-c2ccc(F)cc2C(F)(F)F)nc1 returned Pf Dd2 growth -3.2%.
`Cc1ccc(C(=O)N2CCCN(c3cc(-c4ccc(Cl)cc4)[nH]n3)CC2)cn1` gave Pf Dd2 growth 6.31µM*.
`Cc1ccccc1NC(=O)c1c(C)oc2ccc(O)c(CN3CCCCCC3)c12` gave Pf Dd2 growth 2.51µM*.
O=C(NC[C@H]1O[C@@H](CC(=O)N2CCN(c3ccc(F)cc3)CC2)[C@H](O)[C@@H]1O)c1ccccc1 was read as Pf Dd2 growth 6.8%.
`CN(C)c1nc2c(c(=O)[nH]1)CCN(Cc1ccc(F)cc1F)CC2` gave Pf Dd2 growth 0.6%[5.79 µM].
O=C(Cn1c(=O)c2c(n1Cc1ccccc1)CN(Cc1ccccc1)CC2)Nc1cccc(F)c1 was read as Pf Dd2 growth -9.5%.
For O=C(Cc1cn2ccsc2n1)NC1CCOC2(CCOCC2)C1 (configuration not stated) the results were Pf Dd2 growth -1.5%.
`O=C(N[C@H]1CCN2C(=O)c3cc(-c4ccccc4)ccc3NC(=O)[C@H]12)c1cccc(F)c1` gave Pf Dd2 growth -3.2%[44.1 µM].
`CC1CCN(C(=O)Cn2cc(SCC(=O)NCc3ccccc3)c3ccccc32)CC1` gave Pf Dd2 growth -11.9%.
`c1ccc(-c2nnc3ccc(NC4CC4)nn23)nc1` gave Pf Dd2 growth 32.1%[44.1 µM].
`Cc1ccccc1CN1C(=O)c2ccccc2Sc2ccc(C(=O)N3CCOCC3)cc21` gave Pf Dd2 growth 30.5%.
For COc1ccc(-c2noc(-c3nnn4c3COC(c3ccc(C)cc3C)C4)n2)cc1F (configuration not stated) the results were Pf Dd2 growth inactive.
Cn1nc(C(=O)N2CCN(c3ccccc3F)CC2)c2c1-c1ccccc1SC2 was read as Pf Dd2 growth 15.1%.
Screening O=C1NCCCCCN(C(=O)c2ccco2)[C@H]2CCC[C@@H]12 returned Pf Dd2 growth 3.4%.
Screening CCn1cc(S(=O)(=O)NCCc2noc(-c3ccncc3)n2)cn1 returned Pf Dd2 growth 38.0%.
For COc1ccc(CCC(=O)N[C@@H]2CN(c3ccncn3)C[C@H]2CN(C)C)cc1 the results were Pf Dd2 growth 23.8%.
Screening COc1ccc(C)cc1Nc1nc(-c2cccc(Cl)c2)c2c(n1)-c1ccccc1OC2 returned Pf Dd2 growth 61.9%[0.594 µM].
`CN(C)c1ccc(Nc2nc3ccccc3n3nnnc23)cc1` gave Pf Dd2 growth 7.94µM*.
CCCNc1cc(N2CCC(CCC(=O)Nc3cccc(C)c3)CC2)ncn1 was read as Pf Dd2 growth inactive.
`Cn1nnnc1C1CCCN(C(=O)Cc2ccccc2)C1` (configuration not stated) gave Pf Dd2 growth -18.6%.
Screening Cc1ccccc1NC(=O)CSc1nc2ccc(NC(=O)c3ccco3)cc2s1 returned Pf Dd2 growth 11.2µM*.
`COC(=O)c1c(-c2ccc(Cl)cc2)noc1N1CCN(c2cccc(C(F)(F)F)c2)CC1` gave Pf Dd2 growth 7.08µM*.
For O=C1[C@@H]2C[C@@H](CN2Cc2ccc(Cl)cc2)Oc2ccccc2N1CC1CC1 the results were Pf Dd2 growth 12.6µM*.
Screening CC(O)c1cc2n(n1)CCCN(CCn1cc[nH]c1=O)C2 (configuration not stated) returned Pf Dd2 growth -0.3%.
`O=C(Cc1c[nH]c2ncc(-c3cn[nH]c3)cc12)NCc1cccnc1` gave Pf Dd2 growth 11.2µM*.
Screening O=C1CCSc2ccc(S(=O)(=O)Nc3cccc(C(F)(F)F)c3)cc2N1 returned Pf Dd2 growth 35.4%.
O=c1cc(-c2ccccc2)c2cc(Cl)c3c(c2o1)CN(Cc1ccccc1)CO3 was read as Pf Dd2 growth 12.6µM*.
`CN1CCCC2(CCN(C(=O)CCc3ccc(Cl)cc3)C2)C1=O` (configuration not stated) gave Pf Dd2 growth -4.4%.
Screening CCOc1cc(=O)n2c(c1C(=O)NCc1cccc(F)c1)CCCCC2 returned Pf Dd2 growth 24.6%.
For COc1cccc(C(=O)N2CCC(c3nn(Cc4ccccc4)c(=O)[nH]3)CC2)c1 the results were Pf Dd2 growth inactive.
Screening CN(C)Cc1ccc(-c2cc(-c3ccc(=O)[nH]c3)c3cncn3c2)cc1 returned Pf Dd2 growth 2.7%[44.1 µM].
`CC(=O)N1CCC2(CC1)CC(N(Cc1ccc(F)cc1)C1CC1)CCO2` (configuration not stated) gave Pf Dd2 growth 9.3%.
For Cc1nn(-c2ccc(C(F)(F)F)cc2)c(C)c1[C@@H]1C=C[C@@H](NC(=O)CC(C)(C)CC(=O)O)C1 the results were Pf Dd2 growth inactive.
Screening COc1ccc(C2CC(=O)N(CC(=O)Nc3cc(C)ccc3C)c3ccccc3S2)cc1 (configuration not stated) returned Pf Dd2 growth -7.2%.
Cc1cccc(C(=O)NCc2nnc3cc(-c4nc(C)no4)ccn23)c1 was read as Pf Dd2 growth inactive.
Cc1ccc(-c2cc(C(=O)N3CCN(S(=O)(=O)c4ccc(Br)s4)CC3)[nH]n2)cc1C was read as Pf Dd2 growth 3.4%.
`O=C(C1CCN(C(=O)N2CC3CC(C2)[C@H]2CCCC(=O)N2C3)CC1)N1CCN(c2ccccn2)CC1` (some centres not stated) gave Pf Dd2 growth inactive.
Screening CC(C)CCN1CCCC2(C1)C(=NC1CCCCC1)NC(=O)N2c1cc(F)cc(F)c1 (configuration not stated) returned Pf Dd2 growth 3.98µM*.
COc1ccc(CN2CCc3oc(C)c(C(=O)N4CCN(C(C)=O)CC4)c3C2)cc1 was read as Pf Dd2 growth -13.2%.
`CCc1ccc(OCC(=O)NCC(c2ccc(Cl)cc2)N2CCOCC2)cc1` (configuration not stated) gave Pf Dd2 growth 11.2µM*.
